An excerpt weighted towards active compounds, which were near 8% of everything screened.
KB-V1 cytotox – KB-V1 MDR subline cytotoxicity; AID 1347076; Potency, µM (series often up to 46.1 µM), most hits filed as cytotoxic; KB-V1 MDR cells viability, CellTiter-Glo, 72 h; 400,000 tested, 3.4% active; note: % is set by controls: 0 for no effect and ±100 for the full control effect; nearly all actives have a fitted effect of over 60% in size
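Following 72 h at 37 degrees C with compound, KB-V1 cell viability was read by CellTiter-Glo luminescence, medium being phenol-red-free DMEM plus 10% FBS; concentration-response parameters came from normalized, curve-fitted qHTS data.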
SW480 rerep – inducers of DNA re-replication in SW480 colon cancer cells | 340,000 tested, 1.8% active | SW480 DNA re-replication, Hoechst DNA content imaging, 48 h | AID 624297 | Potency, µM (titrated, usually from 46.1 µM), for inactives: at the highest dose re-replication activation, usual class: activators; note: % of control where 0% means no effect; nearly all actives have a fitted effect of over 55% in size
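Per well, 250 cells were exposed to pinned compound for 48 hr. Nuclear DNA was visualised with Hoechst (40 min, 37 C) and total object intensity recorded by fluorescence scanning.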
KB-3-1 tox – kills parental KB-3-1 adenocarcinoma cells; Potency, µM (series often up to 46.1 µM), actives largely listed as cytotoxic; AID 1347075; 400,000 tested, 1.4% active; KB-3-1 viability, CellTiter-Glo ATP luminescence, 72 h; note: % is set by controls: 0 for no effect and ±100 for the full control effect; nearly all actives have a fitted effect of over 60% in size
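Using CellTiter-Glo luminescence, growth of non-resistant KB-3-1 adenocarcinoma cells is assessed 72 h after pin-tool compound addition at 37 °C. Normalized responses across the concentration series yield fitted curves.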
HT1080 IDH1KD tx – kills HT-1080 cells with IDH1 knockdown; HT-1080 IDH1 knockdown viability, ATP luminescence, 48 h; Potency, µM (titrated, usually from 46.1 µM), for inactives: at the top dose activity, negative = toxicity, hits mostly cytotoxic; 360,000 tested, 2% active; AID 686971;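 note: 0% = DMSO wells and -100% = cell-free medium wells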
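Viability of IDH1-knockdown HT-1080 fibrosarcoma cells was assessed by CellTiter-Glo after 48 h at 37 °C with titrated compound; concentration-effect curves were classified by fit quality and response size.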
MCF10A rereplic – induces DNA re-replication in MCF 10a normal breast cells | MCF 10A DNA re-replication, Hoechst nuclear intensity, 48 h | 350,000 tested, 2.9% active | Potency, µM (series often up to 46.1 µM), without a hit: at the top dose activity, positive = re-replication, actives largely listed as activators; note: % of control where 0% means no effect; nearly all actives have a fitted effect of over 50% in size
HT1080-NT tox – kills 2HG-producing HT-1080-NT fibrosarcoma cells. HT-1080-NT fibrosarcoma viability, CellTiter-Glo ATP luminescence, 48 h. Potency, µM (top dose mostly 46.1 µM), for inactives: top-dose activity, negative = less viability, hits mostly cytotoxic. 360,000 tested, 1.6% active;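 note: NT is the 2HG producing partner of a matched IDH1 knockdown line; 0% = DMSO-treated cells and -100% = media-only wells without cells; nearly all actives have a fitted effect of over 55% in size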
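A 48-hour cytotoxicity screen used HT-1080-NT cells plated 2 hours before compound delivery. ATP-based CellTiter-Glo luminescence measured viability, normalized to DMSO and no-cell controls.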
The depositor's hits bear a star; i = inactive; u = inconclusive; x = no result given; [ ] = another dose, or the depositor's remark. Calls come from the whole dose curve; as a rule, active = well fitted curve in the direction sought with a large enough effect; inconclusive = small, poorly fitted or top-dose-only effect, or another doubt; inactive = no such curve, though single readings can be large; an effect the other way counts as inactive or inconclusive. Potency is the fitted concentration of half-maximal effect.

SMILES	KB-V1 cytotox	SW480 rerep	KB-3-1 tox	HT1080 IDH1KD tx	MCF10A rereplic	HT1080-NT tox
CN(CC(=O)Nc1cccc(F)c1)C(=O)c1cn(-c2ccccc2)nc1-c1cccs1	u	13%	u	-10%	u	-10%
CC(C)c1ccc(O)c(NC(=S)NC(=O)c2cccnc2)c1	u	1%	i	u	u	u
COc1ccc(S(=O)(=O)N2CCCCC2)cc1NC(=O)CN(Cc1ccco1)Cc1ccco1	u	-6%	i	-8%	21µM*	-16%
O=c1c2ccccc2sc2c(CO)ccc(NCCN3CCCCC3)c12	16µM*	u	u	u	25%	-28%
O=C(Nc1ccc(Cl)c(-c2nc3ccccc3[nH]2)c1)c1cccnc1	21µM*	3%	i	u	1%	u
CSC1SCC2C(=O)N(C)C(C(C)C)C(=O)OCC(NC(=O)c3cnc4ccccc4n3)C(=O)NC(C)C(=O)N(C)C1C(=O)N(C)C(C(C)C)C(=O)OCC(NC(=O)c1cnc3ccccc3n1)C(=O)NC(C)C(=O)N2C (stereo unspecified)	1.6µM*	-1%	i	0.0012µM*	4%	-32%
Cc1ccc(S(=O)(=O)Nc2ccc(O)c(Sc3ncn[nH]3)c2)cc1	i	-19%	i	4%	-36%	14%
NCCCNC(=O)c1ccc(/C=N/O)nc1	i	0%	i	21%	-5%	15%
CCCOc1ccc2cc(C(=O)NCc3ccccc3)c(=O)oc2c1	i	5%	i	4%	23µM*	-14%
COc1ccc(Nc2c(-c3ccc(C)o3)nc3cc(C)ccn23)cc1	i	x	23µM*	x	x	x
NC(=O)c1ccccc1NC(=O)CCc1ccccc1	i	-9%	i	5%	4%	7%
O=C(COc1ccc(F)cc1)Nc1nnc(C2CC2)s1	i	-19%	i	19%	-18%	25%
CO/N=C(\c1nonc1N)N1CCN(c2ccc(Cl)cc2[N+](=O)[O-])CC1	u	11%	u	u	u	u
N#Cc1c(C(F)(F)F)cc(-c2ccc(Cl)cc2)[nH]c1=O	i	u	i	u	4.6µM*	u
Cc1cc(N/N=C/c2ccc(O)cc2O)nc(-n2nc(C)cc2C)n1	u	u	u	u	5.2µM*	-30%
O=C(CCCOc1ccc(Cl)cc1Cl)N/N=C/c1ccccc1	u	1.6µM*	i	-4%	u	-3%
N#C/C(=C/c1ccc(N2CCOCC2)o1)c1ccc(Br)cc1	18µM*	5.8µM*	u	u	5.8µM*	u
Cn1cnc(S(=O)(=O)N2CCCC(c3cc(C(=O)Nc4ccc(F)c(Cl)c4)no3)C2)c1 (stereo unspecified)	i	x	i	u	x	u
Cc1ccc2nc(CSc3nc(C)nc4c3oc3ccccc34)[nH]c2c1	i	u	u	x	u	x
CCn1cc(C(=O)NCc2ccncc2)c(=O)c2cc(F)c(N3CCN(C(=O)c4ccco4)CC3)cc21	i	-5%	i	-26%	u	-4%
COc1ccc(C(=O)Nn2c(SCC(=O)NC3CCCC3)nc3ccccc3c2=O)cc1	i	-17%	i	5%	-3%	2%
c1coc(-c2cc(C3CCNCC3)[nH]n2)c1	i	u	i	-5%	0%	-3%
C/C(CC(=O)Nc1ccc(N(C)C)cc1)=N\NC(=O)c1ccccc1O	i	u	i	u	u	21µM*
CCc1ccc(C2c3[nH]c4ccccc4c3CCN2C(=O)c2cc(C)nn2C)cc1 (stereo unspecified)	u	u	u	u	23µM*	u
Cn1ncc2c1ncn1nc(COc3ccc4ccccc4c3)nc21	i	-9%	i	4%	-3%	11%

Screening results as filed in PubChem.
